The list shows a part of the results. Inconclusive results are not listed. Values without a mark were called inactive.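 Rule for the calls: active = compound lowering PGC-1a expression with fitted half-maximal concentration at most twice its top tested dose; inconclusive = flat curve with moderate opposite-direction effect, or poor fit; inactive = the rest.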

This assay can be described thus: hepatocyte PGC-1a gene expression decrease – cell-based, primary mouse hepatocytes, RT-qPCR, cherry-pick, PGC-1a acetylation activator project, dose response (AID 743467).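 Note: 0% = neutral control wells median and 100% = positive control wells median.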 The note with it: PGC-1a mRNA qPCR, forskolin, top dose 26 µM, hits give high values; at 26 µM unless noted. In general terms: Quantitative PCR measures a nucleic acid by following its amplification.
For `Cc1cc(C)c2c(-n3cccc3)c(C(=O)NNS(=O)(=O)c3ccc(F)cc3)sc2n1`, the max activity (PGC-1a expression decrease) was 82.5% [at 8 µM].

`CCOC(=O)c1c(NC(=O)CSc2cn(CC)c3ccccc23)sc2c1CCC2`: the max activity (PGC-1a expression decrease) is 60.3%.

For `Cc1ccc(OCC(=O)NCCCNC(=O)c2cccnc2)cc1C`, the max activity (PGC-1a expression decrease) was 111%.

`COc1ccc(Nc2nnc(C)c3ccccc23)cc1`: the max activity (PGC-1a expression decrease) is 52.1%.

With `O=S(=O)(NCc1ccccc1Br)c1ccccc1Br`, the max activity (PGC-1a expression decrease) was 65.1%.

On to `CCOC(=O)c1c(-c2ccc(C)cc2C)csc1NC(=O)CSc1nnnn1C`, for which the max activity (PGC-1a expression decrease) is 87% [at 8 µM].

As to `CCOc1ccccc1CN1CCN(C2CCC2)CC1CCO` (centres undefined), the max activity (PGC-1a expression decrease) was 28.9% [at 8 µM].

Take `CCC(C)(C)n1nnnc1C(c1ccccc1OC)N1CCSCC1` (centres undefined): the max activity (PGC-1a expression decrease) was 74.7%.

Consider `Cc1cc(C(=O)NNS(=O)(=O)c2ccccc2C(F)(F)F)nn1C(C)(C)C`, for which the max activity (PGC-1a expression decrease) was 22.5% [at 0.0012 µM].

For `O=C(NCCC1CCCCN1S(=O)(=O)c1cccs1)C(=O)Nc1ccc(F)cc1F` (centres undefined), the max activity (PGC-1a expression decrease) is 63.6%.

Take `CC(C)CCNc1nc(N2CCCC2)c2c(c1C#N)CCN(C)C2`: the max activity (PGC-1a expression decrease) is 56.4%.

In the case of `CCCCC(=O)Nc1ccc(C(=O)NCCCn2ccnc2)cc1`, the max activity (PGC-1a expression decrease) was 68.4% [at 0.011 µM].

For `COc1ccc(-n2nnnc2CNC(=O)c2ccc3ccccc3c2)cc1`, the max activity (PGC-1a expression decrease) is 86.6% [at 0.0038 µM].

As for `O=C(NCc1ccccc1)C(c1ccccc1)N(C(=O)c1csnn1)c1ccc(F)cc1` (centres undefined), the max activity (PGC-1a expression decrease) was 114% [at 8 µM].

The record behind these values is PubChem BioAssay AID743467 (Broad Institute, 2014).
